Drawing on PubChem BioAssay, this text covers composite z-score, composite Z-score and z-score for 6 compounds.

Calls of active or inactive are those of the source.

One assay has as its target Albumin (Bos taurus) (UniProt P02769). The assay is described as follows: compounds binding labelled BSA control protein – biochemical, small-molecule microarray, Alexa647 label, 635/667 nm fluorescence, artefact control for SMM control protein annotation, profiling panel (AID 1118).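 Also: score merges 667 nm emission intensity and signal-to-noise per printed compound spot.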 Conditions: BSA-A647 binding, fluorescence 635 nm, higher = more signal.
A short description of assay [1]: probe aXIP binding to arrayed compounds – biochemical, NeuroSMM set, 635/667 nm fluorescence, primary screen (AID 1119).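 Also: probe is the protein aXip251-270 applied at 1 µg/mL to compound-printed slides; binding of probe to printed compounds measured as 667 nm fluorescence plus signal to noise.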 Conditions: small-molecule microarray, higher = more signal, called active from +8 up or from −8 down.
Assay [2] in a line: probe aNOTCH3 binding on compound microarray – biochemical, small-molecule microarray, 635/667 nm fluorescence, primary screen (AID 1120).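 Also: probe is a biotin-tagged antibody raised against NOTCH3 rather than NOTCH3 protein; score merges spot fluorescence near 667 nm with spot signal to noise.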 Conditions: higher = more signal.
Assay [3] is described as follows: probe aNOTCH2 binding on compound microarray – biochemical, small-molecule microarray, 635/667 nm fluorescence, primary screen (AID 1121).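 Also: score merges feature fluorescence read at 667 nm with its signal to noise.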 Conditions: higher = more signal.
The target in assay [4] is Carbonic anhydrase 2 (Homo sapiens) (UniProt P00918). Nature of the assay: compounds binding carbonic anhydrase 2 – biochemical, small-molecule microarray, Alexa647-labelled CAII, profiling panel (AID 1122). To be noted: CAII-A647 binding fluorescence, higher = more signal.
Assay [5] is described as follows: COS7 lysate on small-molecule microarray, probe aHis, 635 nm (AID 1123).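 Also: z-score combines 667nm fluorescence intensity with signal-to-noise per printed compound spot.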 Conditions: COS7 cell lysate, fluorescence, higher = more signal.
Assay [6] can be described thus: probe aLAP1 signal on lysate-treated microarray – cell lysate, small-molecule microarray, COS7 lysate, primary screen (AID 1124).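 Also: lysate comes from COS7 cells expressing LAP1 and is applied at 0.3 µg/mL; score merges spot fluorescence near 667 nm with signal-to-noise over triplicate slides.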 To be noted: probe aLAP1, fluorescence, higher = more signal.
The next assay deals with Sam68 (KHDRBS1). Nature of the assay: compounds binding KHDRBS1 protein – biochemical, small-molecule microarray, 635 nm fluorescence, primary screen (AID 1125).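 Also: score merges 667 nm channel intensity with signal to noise over triplicate slides.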 Conditions: higher = more signal.
Assay [7] relates to Chordin-like protein 2 (CHRDL2). The assay is described as follows: compounds binding chordin-like 2 – biochemical, small-molecule microarray, 635 nm fluorescence, primary screen (AID 1126).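 Also: printed compound slides probed with Chrdl2 protein at 4 µg/mL for 1 h at 4 C; score merges 667 nm emission intensity with signal to noise over three replicate slides.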 To be noted: fluorescence 635 nm, higher = more signal.
For assay [8], the target named is Concanavalin-A (Canavalia ensiformis) (UniProt P02866). The assay is described as follows: compounds binding concanavalin A lectin – biochemical, small-molecule microarray, Alexa647 label, 635 nm, artefact control for SMM control protein annotation, primary screen (AID 1127).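 Also: z combines 667 nm emission intensity with signal-to-noise across three replicate slides.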 To be noted: ConA-A647 binding fluorescence, higher = more signal.
Sequence of Concanavalin-A (Canavalia ensiformis) (P02866 whole entry, looked up): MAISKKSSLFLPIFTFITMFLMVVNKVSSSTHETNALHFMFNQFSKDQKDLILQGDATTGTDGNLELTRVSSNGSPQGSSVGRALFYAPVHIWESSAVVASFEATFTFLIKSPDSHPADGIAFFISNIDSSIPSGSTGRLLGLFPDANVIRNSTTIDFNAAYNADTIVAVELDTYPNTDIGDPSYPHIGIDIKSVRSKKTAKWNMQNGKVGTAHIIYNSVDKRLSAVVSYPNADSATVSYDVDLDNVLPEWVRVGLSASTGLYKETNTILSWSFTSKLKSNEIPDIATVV
Assay [9] is described as follows: compounds binding Alexa647 anti-His antibody – biochemical, small-molecule microarray, 635 nm fluorescence, artefact control for SMM control protein annotation, primary screen (AID 1128).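 Also: score merges feature fluorescence with signal-to-noise for each printed compound spot.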 Conditions: higher = more signal.
The test system of assay [10] is Human papillomavirus type 1a E7 protein (residues 1-88). The assay is described as follows: HPV1a E7 small-molecule binders, primary screen, biochemical, small-molecule microarray, residues 1-88, 635 nm (AID 1129). To be noted: small-molecule microarray binding, fluorescence 635 nm; higher = more signal.
Assay [11] addresses Focal adhesion kinase 1 (Homo sapiens) (UniProt Q05397). The assay is described as follows: PTK2 protein binding on printed compound slides – biochemical, small-molecule microarray, 635/667 nm fluorescence, BSA, DTT, primary screen (AID 1130).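 Also: composite of spot emission at 667 nm and signal to noise over triplicate slides.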 To be noted: 635 nm fluorescence, higher = more signal.
The subject of assay [12] is Fibrinogen (Alexa647-labelled). Nature of the assay: Alexa647-fibrinogen binding to printed small molecules – biochemical, small-molecule microarray, 635/667 nm fluorescence, artefact control for SMM control-protein annotation, profiling panel (AID 1131).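 Also: z-score merges 667 nm fluorescence with per-spot signal-to-noise over triplicate slides.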 To be noted: fibrinogen-A647 binding fluorescence, higher = more signal.
For assay [13], the target named is Follistatin (Homo sapiens) (UniProt P19883). The assay is described as follows: FST protein binding to printed compounds – biochemical, small-molecule microarray, 635/667 nm fluorescence, primary screen (AID 1132). Conditions: 635 nm fluorescence, higher = more signal.
Sequence of Follistatin (Homo sapiens) (P19883 whole entry, looked up): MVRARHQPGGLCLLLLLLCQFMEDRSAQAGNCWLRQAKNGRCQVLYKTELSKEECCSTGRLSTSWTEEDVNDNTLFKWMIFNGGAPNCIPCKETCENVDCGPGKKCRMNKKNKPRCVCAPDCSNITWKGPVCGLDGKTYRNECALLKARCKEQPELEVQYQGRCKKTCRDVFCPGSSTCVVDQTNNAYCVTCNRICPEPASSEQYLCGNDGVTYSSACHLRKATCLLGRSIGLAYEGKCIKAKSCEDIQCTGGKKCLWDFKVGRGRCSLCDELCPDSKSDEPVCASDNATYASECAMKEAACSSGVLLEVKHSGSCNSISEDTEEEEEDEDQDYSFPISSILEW
For assay [14], the target named is Fibroblast growth factor 2 (Homo sapiens) (UniProt P09038). The assay is described as follows: basic fibroblast growth factor binding to printed compounds – biochemical, small-molecule microarray, 635/667 nm fluorescence, primary screen (AID 1133). Conditions: FGF2, fluorescence 635/667, higher = more signal.
Sequence of Fibroblast growth factor 2 (Homo sapiens) (P09038 whole entry, looked up): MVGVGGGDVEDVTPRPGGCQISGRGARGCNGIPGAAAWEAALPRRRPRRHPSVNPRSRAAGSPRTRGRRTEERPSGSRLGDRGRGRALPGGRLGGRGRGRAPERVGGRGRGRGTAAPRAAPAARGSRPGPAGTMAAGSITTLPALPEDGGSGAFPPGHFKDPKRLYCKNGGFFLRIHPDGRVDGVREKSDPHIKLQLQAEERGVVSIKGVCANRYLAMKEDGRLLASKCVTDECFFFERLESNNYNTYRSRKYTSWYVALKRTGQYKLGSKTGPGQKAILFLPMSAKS
Assay [15] is described as follows: JC-1 mitochondrial potential readout, lung cancer cells – cell-based, A549, JC-1 fluorescence, basal, 24 h, 100 nL, profiling panel (AID 1138).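 Also: A549 lung adenocarcinoma cells under basal conditions with no added stimulus; test concentration not given here.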 To be noted: higher = more signal.
In a further assay the test system is Lefty1. Nature of the assay: Lefty1 protein binding to printed compounds – biochemical, small-molecule microarray, 635/667 nm fluorescence, primary screen (AID 1139). To be noted: fluorescence 635/667, higher = more signal.
Assay [16] has as its system wheat germ agglutinin (Triticum aestivum), Alexa647-labelled. Nature of the assay: Alexa647-WGA lectin binding to printed small molecules – biochemical, small-molecule microarray, 635/667 nm fluorescence, artefact control for SMM control-protein annotation, profiling panel (AID 1140).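 Also: score merges 667 nm feature emission with signal to noise over triplicate slides.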 Conditions: WGA-A647 binding, 635 nm fluorescence, higher = more signal.
The target in assay [17] is Luciferin 4-monooxygenase (Photinus pyralis) (UniProt P08659). Nature of the assay: inhibition of purified Photinus pyralis luciferase – biochemical, luminescence, purified enzyme, 2006 set, primary screen (AID 1141).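 Also: cell-free assay with purified firefly luciferase at 100 ng per well in PBS; test concentration not given here.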 To be noted: purified firefly luciferase, SteadyGlo luminescence, 30 min; higher = more signal, called active from +8 up or from −8 down.
Sequence of Luciferin 4-monooxygenase (Photinus pyralis) (P08659 whole entry, looked up): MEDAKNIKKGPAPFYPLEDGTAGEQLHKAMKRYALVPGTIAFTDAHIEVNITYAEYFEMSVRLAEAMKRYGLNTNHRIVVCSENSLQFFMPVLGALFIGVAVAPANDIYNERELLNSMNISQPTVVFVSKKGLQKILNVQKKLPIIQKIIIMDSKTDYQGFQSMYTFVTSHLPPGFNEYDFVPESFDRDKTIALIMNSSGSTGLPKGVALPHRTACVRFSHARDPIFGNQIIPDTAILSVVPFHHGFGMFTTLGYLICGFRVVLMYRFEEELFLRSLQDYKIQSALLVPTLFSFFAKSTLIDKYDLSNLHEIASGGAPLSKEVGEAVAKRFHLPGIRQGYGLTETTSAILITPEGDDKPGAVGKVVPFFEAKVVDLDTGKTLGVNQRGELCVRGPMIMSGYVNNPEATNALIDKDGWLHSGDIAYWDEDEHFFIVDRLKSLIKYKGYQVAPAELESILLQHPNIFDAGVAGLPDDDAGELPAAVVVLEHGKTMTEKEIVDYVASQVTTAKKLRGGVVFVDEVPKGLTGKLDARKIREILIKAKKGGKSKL

Sequence of Focal adhesion kinase 1 (Homo sapiens) (Q05397 whole entry, looked up): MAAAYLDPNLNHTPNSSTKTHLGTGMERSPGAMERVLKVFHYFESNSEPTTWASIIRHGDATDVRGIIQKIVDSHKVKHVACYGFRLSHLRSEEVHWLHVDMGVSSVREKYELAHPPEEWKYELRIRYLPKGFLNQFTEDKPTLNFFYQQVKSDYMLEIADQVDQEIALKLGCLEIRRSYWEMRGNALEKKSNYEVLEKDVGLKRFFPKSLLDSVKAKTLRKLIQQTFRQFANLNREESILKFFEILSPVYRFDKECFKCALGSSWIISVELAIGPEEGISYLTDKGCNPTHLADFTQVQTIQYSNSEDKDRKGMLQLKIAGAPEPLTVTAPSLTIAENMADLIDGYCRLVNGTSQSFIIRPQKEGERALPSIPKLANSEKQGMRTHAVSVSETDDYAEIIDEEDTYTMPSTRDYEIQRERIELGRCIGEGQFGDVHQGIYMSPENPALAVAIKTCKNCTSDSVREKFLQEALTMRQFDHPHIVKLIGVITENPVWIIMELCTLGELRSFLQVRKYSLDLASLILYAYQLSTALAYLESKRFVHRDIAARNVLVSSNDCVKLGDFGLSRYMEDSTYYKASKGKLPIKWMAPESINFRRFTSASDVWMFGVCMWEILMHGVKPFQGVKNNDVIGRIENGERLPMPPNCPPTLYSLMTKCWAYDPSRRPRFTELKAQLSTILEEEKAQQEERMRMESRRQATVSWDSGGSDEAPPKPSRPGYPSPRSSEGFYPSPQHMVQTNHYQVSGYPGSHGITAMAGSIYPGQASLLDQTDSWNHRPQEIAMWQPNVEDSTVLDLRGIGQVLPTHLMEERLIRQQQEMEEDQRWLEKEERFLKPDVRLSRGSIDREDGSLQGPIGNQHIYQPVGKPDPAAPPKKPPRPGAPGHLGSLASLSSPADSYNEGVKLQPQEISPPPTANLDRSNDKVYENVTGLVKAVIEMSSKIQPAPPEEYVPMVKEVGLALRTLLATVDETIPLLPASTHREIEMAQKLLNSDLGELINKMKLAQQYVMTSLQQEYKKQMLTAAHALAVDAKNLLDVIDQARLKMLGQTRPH
Sequence of Albumin (Bos taurus) (P02769 whole entry, looked up): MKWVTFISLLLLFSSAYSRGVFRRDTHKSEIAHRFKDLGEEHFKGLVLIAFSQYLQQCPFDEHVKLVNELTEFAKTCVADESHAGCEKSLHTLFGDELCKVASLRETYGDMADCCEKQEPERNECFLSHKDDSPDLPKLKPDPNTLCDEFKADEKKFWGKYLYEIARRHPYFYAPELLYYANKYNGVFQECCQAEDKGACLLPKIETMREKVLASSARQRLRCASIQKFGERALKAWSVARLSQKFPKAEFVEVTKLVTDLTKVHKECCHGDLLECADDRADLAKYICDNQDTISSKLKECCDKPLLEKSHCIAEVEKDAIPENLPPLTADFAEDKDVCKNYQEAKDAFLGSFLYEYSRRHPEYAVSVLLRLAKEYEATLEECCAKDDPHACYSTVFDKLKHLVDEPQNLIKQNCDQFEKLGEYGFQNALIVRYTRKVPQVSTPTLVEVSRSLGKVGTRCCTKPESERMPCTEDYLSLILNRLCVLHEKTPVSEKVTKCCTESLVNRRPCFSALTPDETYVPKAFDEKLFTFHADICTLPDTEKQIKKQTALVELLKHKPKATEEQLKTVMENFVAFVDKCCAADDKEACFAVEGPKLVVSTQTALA

As for `COc1cc(NN2C(C(O)c3ccccc3)C=CC3C(=O)N(c4ccccc4)C(=O)C32)cc(OC)c1OC` (stereo not given), the composite z-score is 0.923 with Albumin (Bos taurus); 0.569 in [2]; -0.124 in assay [3]; 0.831 in assay [4]; 3.3 in assay [5]; 0.263 in assay [6]. The composite z-score was 1.31 with Sam68 (KHDRBS1); -0.0912 in assay [7]; 0.919 in assay [8]; 1.67 in assay [9]; 1.28 in [10]; 0.707 in assay [11]. In addition, the composite z-score in assay [12] was 0.967; in [13] it was 0.952; in assay [14], 0.444; in the assay on Lefty1, 0.879; in [16], 1.39. Moreover, in assay [1], the composite Z-score is 0.153 (inactive). For the same compound, the z-score was 1.42 in [15] and -2.13 (inactive) in assay [17].

For `C=CCC(OC(C)=O)[C@@H]1[C@@H](N(Cc2ccc(-c3ccccc3)cc2)C(=O)c2ccc(C)cc2)c2cc(OCCCO)ccc2N1C(=O)Cc1ccc(OC)cc1` (stereo not given in full), the composite z-score with Albumin (Bos taurus) was -0.0547; in assay [2] it was -0.0208; in assay [3], -0.0131; in assay [4] it was -0.249; in [5], 0.0567; in [6] it was 0.179. Also, the composite z-score was -0.248 in the assay on Sam68 (KHDRBS1); -0.0845 in [7]; 0.733 in assay [8]; -0.109 in assay [9]; -0.33 in assay [10]; -0.026 in assay [11]. Moreover, the composite z-score in [12] was 0.386; in assay [13] it was 0.534; in [14] it was -0.177; in the assay on Lefty1, 0.0835; in assay [16], 0.115. The composite Z-score in [1] was 0.39 (inactive). The z-score in assay [15] is 1.85; in assay [17] it was -1.58 (inactive).

For `O=C1C2C=CC(C(O)c3ccc(-c4ccccc4)s3)N(Nc3ccccc3F)C2C(=O)N1c1ccccc1` (stereo not given), the composite z-score in the assay with Albumin (Bos taurus) worked out at 0.822; in [2] it was 0.113; in assay [3], 0.149; in assay [4], 0.69; in assay [5] it was 2.09; in assay [6] it was 0.335. The composite z-score with Sam68 (KHDRBS1) is 1.29; in assay [7], -0.0798; in assay [8] it was 1.12; in assay [9] it was 1.29; in assay [10] it was 1.21; in assay [11] it was 0.816. The composite z-score came out at 0.997 in [12]; 1.18 in assay [13]; 1.16 in [14]; 0.133 in the assay with Lefty1; 0.994 in assay [16]. Moreover, the composite Z-score in assay [1] is 0.446 (inactive). The z-score in assay [15] is -1.12; in [17] it was -0.324 (inactive).

Turning to `O=C(CS)NCCCCCNC(=O)[C@H]1C[C@H]2C(=O)N[C@@H](Cc3ccccc3)C(=O)N2[C@H]1c1cccc(OCCO)c1`, the composite z-score in the assay with Albumin (Bos taurus) is -1.62; in [2], 0.273; in [3] it was -0.0562; in assay [4] it was 0.484; in [5], 1.75; in assay [6] it was 0.76. Further, the composite z-score with Sam68 (KHDRBS1) was determined as 1.31; in [7] it was 1.43; in assay [8], 1.18; in [9] it was 2.51; in assay [10], 1.16; in [11], 0.181. For the same compound, the composite z-score in assay [12] was determined as 0.748; in assay [13] it was 1.37; in [14], 1.77; in the assay on Lefty1, 1.45; in [16] it was 0.788. Further, the composite Z-score in [1] was 0.482 (inactive). For the same compound, the z-score in assay [15] is 1.17; in [17], -2.3 (inactive).

Consider `COCCn1c(C(=O)N(C)C)cc2c1C[C@H]1CN(C(=O)c3ccccc3)[C@@](Cc3ccc(F)cc3)(C(=O)OC)[C@@H]21`, for which the composite z-score in the assay with Albumin (Bos taurus) is 0.985; in assay [2], 0.073; in [3], 0.197; in assay [4], 0.859; in assay [5], 2.02; in [6] it was -0.0593. Further, the composite z-score in the assay on Sam68 (KHDRBS1) turned out to be 0.459; in [7], 0.194; in [8], 0.787; in assay [9], 2.3; in [10], 1.1; in assay [11], 0.169. The composite z-score in assay [12] is 0.485; in [13], 0.134; in assay [14], -0.158; in the assay with Lefty1 it was -0.0481; in [16] it was 1.11. Besides, in assay [1], the composite Z-score is 0.916 (inactive). For the same compound, the values for the z-score in assay [15] and in assay [17] were 0.33 and -0.663 (inactive), respectively.

`CO[C@H]1O[C@H](CO)[C@@H](OC(=O)Nc2ccccc2-c2ccccc2)[C@H](OC(=O)Nc2ccccc2-c2ccccc2)[C@H]1OC(=O)Nc1ccccc1-c1ccccc1`: the composite z-score in the assay with Albumin (Bos taurus) was 0.784; in assay [2] it was 0.275; in assay [3], -0.0759; in [4] it was 0.503; in [5] it was 1.96; in [6] it was -0.32. The composite z-score was found to be 1.3 in the assay with Sam68 (KHDRBS1); 0.0309 in [7]; 1.15 in assay [8]; 2.54 in assay [9]; 1.27 in assay [10]; 0.464 in [11]. Further, the composite z-score in assay [12] turned out to be 1.02; in [13] it was 1.3; in assay [14], 1.63; in the assay with Lefty1, 0.644; in assay [16], 0.745. Also, the composite Z-score in assay [1] is 0.341 (inactive). Moreover, the z-score in assay [15] was 0.147; in assay [17], -1.35 (inactive).
